RORg inh: ROR gamma (mouse) transcription inhibition; AID 2551; 310,000 compounds, 5.4% hits; Drosophila S2 Gal4-RORgamma UAS-luciferase reporter, 20 h; Potency, µM (top dose mostly 53.6 µM), inactives show at the top dose activity change, negative = inhibition, most hits filed as inhibitors; further: on the % scale 0 is the no-effect control and ±100 the full control effect; nearly all actives have a fitted effect of over 60% in size
Target sequence (P51450 whole entry, looked up, the tested form may be a part): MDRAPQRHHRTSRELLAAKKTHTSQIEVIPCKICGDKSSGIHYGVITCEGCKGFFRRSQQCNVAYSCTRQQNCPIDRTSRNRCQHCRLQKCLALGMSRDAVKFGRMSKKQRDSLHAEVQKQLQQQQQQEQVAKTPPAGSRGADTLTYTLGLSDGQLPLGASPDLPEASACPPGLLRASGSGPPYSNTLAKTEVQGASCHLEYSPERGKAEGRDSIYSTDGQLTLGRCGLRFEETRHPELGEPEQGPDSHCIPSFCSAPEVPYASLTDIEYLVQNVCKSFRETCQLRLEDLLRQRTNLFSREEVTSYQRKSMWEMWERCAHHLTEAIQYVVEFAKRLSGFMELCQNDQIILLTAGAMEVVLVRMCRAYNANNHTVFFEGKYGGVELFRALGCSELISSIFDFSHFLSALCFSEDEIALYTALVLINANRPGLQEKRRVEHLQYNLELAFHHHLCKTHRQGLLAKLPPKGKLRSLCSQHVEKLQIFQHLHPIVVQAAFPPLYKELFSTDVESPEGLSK
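Luciferase reporter read in Schneider cells carrying Gal4-RORγ (mouse) and UAS-Photinus luciferase; cells given compound 1 h before 700 uM copper sulfate induction, then incubated 20 h at ambient temperature.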
VP16 counter: Gal4-VP16 reporter inhibition counter-screen; Drosophila S2 Gal4-VP16 UAS-luciferase, luminescence, 20 h; Potency, µM (highest dose often 53.6 µM), without a hit: top-dose activity, negative = inhibition, actives largely listed as inhibitors; 310,000 compounds, 3.5% hits;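 further: Gal4-VP16 expression switched on by copper sulfate through the metallothionein promoter; on the % scale 0 is the no-effect control and ±100 the full control effect; nearly all actives have a fitted effect of over 50% in size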
GLP1R cytotox: cytotoxicity counter-screen for GLP-1 receptor inverse agonists. HEK293 cAMP-luciferase reporter cells, luminescence, 24 h. Potency, µM (top dose mostly 38.3 µM), for inactives: top-dose activity change, negative = inhibition, hits mostly inhibitors. 410,000 compounds, 0.13% hits;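 further: loss of luciferase light is scored as toxicity; on the % scale 0 is the no-effect control and ±100 the full control effect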
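Compound-treated cells are incubated 24 hr at 37 deg C under 5% CO2 after a 12 hour attachment period, then luciferase detection reagent is added and luminescence is measured following 12 min at room temperature; lowered signal indicates toxicity.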
GLP1R ag: agonists of human GLP-1 receptor | P43220 | HEK293 GLP-1R CRE-luciferase, luminescence, 4-6 h; cells express a hypersensitive GLP-1R form | Potency, µM (highest dose often 45.6 µM), for inactives: at the highest dose activation, usual class: activators | 380,000 compounds, 0.007% hits | AID 624172; further: % of control where 0% means no effect
GLP-1R inv ag: acts as inverse agonist at human GLP-1 receptor; P43220; HEK293 GLP-1R CRE-luciferase, luminescence, 24 h; GLP-1R form is constitutively active; Potency, µM (titrated, usually from 38.3 µM), for inactives: top-dose activity change, negative = inhibition, hits mostly inhibitors; 410,000 compounds, 1.6% hits; further: on the % scale 0 is the no-effect control and ±100 the full control effect; nearly all actives have a fitted effect of over 55% in size
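Seeding at 200 cells/uL, 12 h culture, 24 hr compound treatment, then luciferase reagent and a luminescence read; cells are HEK293 stably expressing a constitutively active GLP-1R plus cAMP-responsive luciferase.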
* marks the source's active call; other numbers are inactive results; u = inconclusive; x = no result given; [ ] = dose if it differs, or a comment. Sampled rows, rich in hits. Any-hit rate of the full collection: about 5.9%. The call rests on the fitted dose curve; in most records, active means well fitted curve in the direction sought with a large enough effect; inconclusive means small, poorly fitted or top-dose-only effect, or another doubt; inactive means no such curve, though single readings can be large; an effect the other way counts as inactive or inconclusive. Potency means the concentration at half of the fitted maximal effect.

SMILES | RORg inh | VP16 counter | GLP1R cytotox | GLP1R ag | GLP-1R inv ag
COc1ccccc1C(=O)NNC(=O)c1ccccc1 | 33.1%[1.91 µM] | u | 1.6% | -2.9% | u
C=CCNC(=O)CC(=O)N/N=C/c1ccc(F)cc1 | -6.6% | 3.6% | 0.3% | -3.7% | 6.8%
Nc1nn(S(=O)(=O)c2ccccc2)cc1-c1ccc([N+](=O)[O-])cc1 | u | 35.5µM* | -3.5% | 10.3% | -1.1%
Cc1cc(C(=O)N/N=C/c2cc(Br)cc(Br)c2OC(=O)c2cccc(F)c2)n[nH]1 | 3.55µM* | -26.5% | 1.0% | -1.1% | u
Nc1nc2ccc(S(=O)(=O)N3CCCCC3)cc2s1 | 12.6µM* | u | -32.0% | 4.9% | -10.6%
O=C(/C=C/c1ccccc1)c1ccc(O)cc1O | 2.82µM* | u | x | x | x
Cc1ccc(NS(=O)(=O)c2cccc(C(=O)NC3CCN(Cc4ccccc4)CC3)c2)c(C)c1 | x | x | 11.2µM* | -3.6% | u
O=S(=O)(NCc1nc2cccnc2n1Cc1ccc(F)cc1)c1ccc2c(c1)CCCC2 | x | x | -3.9% | x | 3.6%
N#Cc1cc2c([nH]c1=S)CCCCCC2 | 7.08µM* | 15.8µM* | 6.5% | -0.8% | -11.3%
CC(C)(C)OC(=O)N1CCCC1C(=O)NC1COC2CC(n3cc(F)c(=O)[nH]c3=O)OC12 (configuration not stated) | -1.7% | -6.4% | x | x | x
Cc1ccc2sc(N(CCCN(C)C)C(=O)c3ccc(S(=O)(=O)N4CCCCCC4)cc3)nc2c1C | x | x | u | 11.2% | u
Cc1cc(C)cc(NC(=O)C(=O)NCC(c2cccnc2)N2CCc3ccccc32)c1 (configuration not stated) | x | x | -17.0% | x | u
COc1cccc(N=c2oc3ccccc3cc2-c2nc3ccccc3[nH]2)c1 | 7.94µM* | u | 1.2% | -24.4% | u
CC1=C(C(=O)O)N2C(=O)[C@@H](NC(=O)[C@H](N)C3=CCC=CC3)[C@H]2SC1 | x | x | x | -5.0% | x
CC(C)Nc1ncnc2c1cnn2-c1ccccc1 | u | 14.1µM* | 6.4% | -1.2% | -7.1%
O=S(=O)(c1cccs1)N1CN(Cc2ccc(Cl)cc2)c2nc3ccccc3nc21 | 35.7% | -8.2% | -8.3% | -4.8% | 0.6%
CCn1nc(C)c(CCN(C)C(=O)Nc2cc(Cl)c(OC)cc2OC)c1C | x | x | -6.0% | x | 3.0%
COc1cc(/C=N/n2c(C)n[nH]c2=S)ccc1OCc1ccc(F)cc1 | 3.98µM* | 12.6% | -7.5% | -1.9% | 5.6%
CNC(=S)N/N=C/c1c2ccccc2c(Cl)c2ccccc12 | 4.47µM* | 5.01µM* | 3.55µM* | 0.0% | 7.94µM*
O=C(NCC(O)COc1ccc([N+](=O)[O-])cc1)Nc1ccccc1 (configuration not stated) | 25.8% | 7.8% | u | 8.9% | -20.0%
O=S(=O)(c1ccc(NC(=S)N/N=C/c2c3ccccc3cc3ccccc23)cc1)N1CCOCC1 | u | 7.08µM* | 5.5% | -3.4% | 4.7%
CC(=O)N1CCCc2cc(S(=O)(=O)N(C)CC(=O)Nc3ccc(Cl)cc3C)ccc21 | x | x | 2.3% | x | u
O=C(CCNC(=O)c1ccc(Cl)cc1)Nc1cccc(S(=O)(=O)N2CCCCCC2)c1 | x | x | -11.7% | 21.1% | 12.6µM*
CC(C)C[C@H](N)c1cn([C@@H](CCCCN)C(=O)N2CCNCC2)nn1 | -17.7% | -4.7% | u | -21.7% | 0.891µM*
Nc1nc(Nc2ccc(Cl)cc2)nc2ccccc12 | -38.3% | u | 2.5% | -0.5% | u
SMILES | RORg inh | VP16 counter | GLP1R cytotox | GLP1R ag | GLP-1R inv ag
O=C(Nc1ccc(C(=O)N2CCC(O)(c3ccc(Cl)c(C(F)(F)F)c3)CC2)cc1)c1ccc(Br)o1 | x | x | -1.5% | -3.1% | 10µM*
Cc1cc(C(=O)NC2CCCc3c2cnn3-c2ccc(C(C)(C)C)cc2)nn1C (configuration not stated) | u | 11.2µM* | 0.3% | -0.2% | u
Nc1nc2ccccc2n1/N=C/c1ccc2c(c1)OCO2 | 10µM* | u | 0.0% | 2.3% | -1.9%
COc1cccc(N2C(C(C)=O)=NN(c3ccccc3)C2c2ccc(N3CCOCC3)cc2)c1 (configuration not stated) | 2.7% | -8.0% | 2.1% | -5.5% | -18.1%
CCCn1c(C)nc2c(NC3CCCCC3)nc(C)nc21 | 15.8µM* | 9.0% | x | x | x
CCNC(=S)N=Nc1c(O)[nH]c2ccc([N+](=O)[O-])cc12 | 2µM* | 11.2µM* | u | 4.4% | u
CC[C@H](C)[C@H](NC(=O)[C@H](Cc1ccc(O)cc1)NC(=O)[C@H](Cc1cnc[nH]1)NC(=O)[C@H](CCCNC(=N)N)NC(=O)[C@H](CC(C)C)NC(=O)[C@H](C)NC(=O)[C@@H](N)CO)C(=O)N[C@@H](CC(N)=O)C(=O)N[C@@H](CC(C)C)C(=O)N[C@H](C(=O)N[C@H](C(=O)N[C@@H](CCCNC(=N)N)C(=O)N[C@@H](CCC(N)=O)C(=O)N[C@@H](CCCNC(=N)N)C(=O)N[C@@H](Cc1ccc(O)cc1)C(N)=O)[C@@H](C)O)[C@@H](C)CC | 0.6% | -3.4% | x | x | x
CCOC(=O)c1cccc(NC(=O)CC2C(=O)N(c3ccccc3)C(=O)N2Cc2ccco2)c1 (configuration not stated) | x | x | -0.2% | x | -7.3%
COCC(C)n1c(C)cc(C(=O)COC(=O)c2c(NC(C)=O)sc(C)c2C)c1C (configuration not stated) | 4.47µM* | -15.0% | -13.2% | 5.8% | 6.9%
c1csc(CSc2nc3ccccc3s2)c1 | u | -5.4% | 10.3% | 2.5% | 8.1%
CCC(=O)Nc1sc2c(c1C(=O)Nc1ccc(Br)cc1)CCCCC2 | x | x | 1.3% | x | -21.3%
Cc1ccc(-n2ncc3c(N4CCN(C)CC4)ncnc32)cc1Cl | x | x | -4.1% | x | -12.5%
CC1CN(c2ccc(NC(=S)Nc3ccc(N4CC(C)OC(C)C4)cc3)cc2)CC(C)O1 (configuration not stated) | 2.51µM* | 8.91µM* | -18.2% | -4.0% | u
C[C@H](O)[C@@H]1C(=O)N2CCc3c([nH]c4ccccc34)[C@@H]2C[C@@H]1N(C)C(=O)Nc1cc(Cl)cc(Cl)c1 | x | x | -9.9% | -6.0% | 10µM*
Cc1nn(-c2ccccc2)c2c1C1(C(=O)N(C)c3ccccc31)C(C#N)=C(N)O2 (configuration not stated) | 11.2µM* | u | -7.5% | -6.5% | 0.0%
Cn1c(C(C#N)C(=O)c2ccco2)nc2ccccc21 (configuration not stated) | u | 6.31µM* | -2.3% | 8.8% | u
COc1ccc2oc(=O)cc(CN3CCN(C(=O)c4ccccc4Br)CC3)c2c1 | x | x | u | x | -19.1%
Nc1ccccc1C(=O)NNC1=C(C(=O)C(F)(F)F)CCC1 | 7.08µM* | u | u | 11.1% | u
Cc1cccc(-c2noc(-c3ccc(N4CCN(C)CC4)c([N+](=O)[O-])c3)n2)c1 | x | x | 3.3% | x | u
CC1CCN(S(=O)(=O)c2ccc3nc(NCc4ccccc4)ccc3c2)CC1 | x | x | -14.3% | x | u
CC1CC(NNC(=O)c2ccccc2)=Nc2ccccc2N1C (configuration not stated) | 1.78µM* | 5.01µM* | -1.6% | -10.6% | 16.3%
Cc1cc(C)c(-c2csc(NC(=O)C3=COCCO3)n2)c(C)c1 | x | x | 4.5% | 14.6% | u
c1cn(-c2ncnc3ccc(-c4ccoc4)cc23)cn1 | 4.47µM* | u | x | x | x

Bioassay records: PubChem, National Center for Advancing Translational Sciences (NCATS)
